The supplement of paper PMC12282887
± gives the standard deviation of the averaged measurements.

Legend:
Test in all cases: promoter activity interaction Z-score (Lux/OD deviation from empty-vector control); higher = stronger promoter induction by the compound
[1] = tested on: E. coli BW25113 acrABp lux reporter
Method in brief: (§1)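 Reporter strains of E. coli BW25113 grew at 37°C in 40 µl LB Lennox in 384-well plates. Readings of OD600 and luminescence were taken every 30 min over 12 h, integrated over 0–8 h (wild type) or 1–9 h (deletion strains), and wells below 10% of the median growth value were excluded. Scores are Z-transformed residuals of growth-normalised luminescence from a fit against a control.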

[2] = tested on: E. coli BW25113 micFp lux reporter
Method in brief: as §1

[3] = tested on: E. coli BW25113 ompFp lux reporter
Method in brief: as §1

[4] = tested on: E. coli BW25113 robp lux reporter
Method in brief: as §1

[5] = tested on: E. coli BW25113 soxSp lux reporter
Method in brief: as §1

[6] = tested on: E. coli BW25113 tolCp lux reporter
Method in brief: as §1

[7] = 0.034 µg/ml, genetic background: wild type
[8] = 0.034 µg/ml, genetic background: ΔmarA
[9] = 0.034 µg/ml, genetic background: Δrob
[10] = 0.034 µg/ml, genetic background: ΔsoxS
[11] = 0.067 µg/ml, genetic background: wild type
[12] = 0.067 µg/ml, genetic background: ΔmarA
[13] = 0.067 µg/ml, genetic background: Δrob
[14] = 0.067 µg/ml, genetic background: ΔsoxS
[15] = 0.13 µg/ml, genetic background: wild type
[16] = 0.13 µg/ml, genetic background: ΔmarA
[17] = 0.13 µg/ml, genetic background: Δrob
[18] = 0.13 µg/ml, genetic background: ΔsoxS
[19] = 0.27 µg/ml, genetic background: wild type
[20] = 0.27 µg/ml, genetic background: ΔmarA
[21] = 0.27 µg/ml, genetic background: Δrob
[22] = 0.27 µg/ml, genetic background: ΔsoxS

**Q.** What does the source list for `CCN1CCN(C(=O)N[C@@H](C(=O)N[C@@H]2C(=O)N3[C@@H]2SC(C)(C)[C@@H]3C(=O)O)c2ccccc2)C(=O)C1=O` [Piperacillin]?
**A.** promoter activity interaction Z-score [1, 7]: -0.232 ± 0.0098; promoter activity interaction Z-score [1, 8]: -0.0362 ± 0.011; promoter activity interaction Z-score [1, 9]: 0.0917 ± 0.12; promoter activity interaction Z-score [1, 10]: -0.171 ± 0.35; promoter activity interaction Z-score [1, 11]: -0.00951 ± 0.16; promoter activity interaction Z-score [1, 12]: -0.975 ± 0.12; promoter activity interaction Z-score [1, 13]: -0.296 ± 0.13; promoter activity interaction Z-score [1, 14]: 0.0579 ± 0.55; promoter activity interaction Z-score [1, 15]: -0.124 ± 0.2; promoter activity interaction Z-score [1, 16]: 0.866 ± 1.5; promoter activity interaction Z-score [1, 17]: 0.0632 ± 0.21; promoter activity interaction Z-score [1, 18]: -0.295 ± 0.39; promoter activity interaction Z-score [1, 19]: -0.155 ± 0.22; promoter activity interaction Z-score [1, 20]: 1.08 ± 0.93; promoter activity interaction Z-score [1, 21]: 0.045 ± 0.16; promoter activity interaction Z-score [1, 22]: -0.703 ± 0.75; promoter activity interaction Z-score [2, 7]: 0.00552 ± 0.088; promoter activity interaction Z-score [2, 8]: -0.146 ± 0.15; promoter activity interaction Z-score [2, 9]: -0.0761 ± 0.045; promoter activity interaction Z-score [2, 10]: -0.264 ± 0.15; promoter activity interaction Z-score [2, 11]: 0.13 ± 0.05; promoter activity interaction Z-score [2, 12]: 0.0167 ± 0.14; promoter activity interaction Z-score [2, 13]: -0.0679 ± 0.059; promoter activity interaction Z-score [2, 14]: -0.148 ± 0.27; promoter activity interaction Z-score [2, 15]: -0.112 ± 0.27; promoter activity interaction Z-score [2, 16]: -0.0842 ± 0.077; promoter activity interaction Z-score [2, 17]: -0.0193 ± 0.093; promoter activity interaction Z-score [2, 18]: -0.266 ± 0.18; promoter activity interaction Z-score [2, 19]: -0.272 ± 0.16; promoter activity interaction Z-score [2, 20]: -0.139 ± 0.059; promoter activity interaction Z-score [2, 21]: -0.0211 ± 0.15; promoter activity interaction Z-score [2, 22]: -0.639 ± 0.054; promoter activity interaction Z-score [3, 7]: -0.0853 ± 0.096; promoter activity interaction Z-score [3, 8]: 0.15 ± 0.27; promoter activity interaction Z-score [3, 9]: -0.247 ± 0.24; promoter activity interaction Z-score [3, 10]: -0.152 ± 0.042; promoter activity interaction Z-score [3, 11]: 0.324 ± 0.3; promoter activity interaction Z-score [3, 12]: -0.184 ± 0.32; promoter activity interaction Z-score [3, 13]: 0.0351 ± 0.21; promoter activity interaction Z-score [3, 14]: 0.0638 ± 0.27; promoter activity interaction Z-score [3, 15]: 0.0298 ± 0.29; promoter activity interaction Z-score [3, 16]: 0.086 ± 0.054; promoter activity interaction Z-score [3, 17]: -0.035 ± 0.23; promoter activity interaction Z-score [3, 18]: -0.0829 ± 0.38; promoter activity interaction Z-score [3, 19]: 0.489 ± 0.45; promoter activity interaction Z-score [3, 20]: 0.879 ± 0.27; promoter activity interaction Z-score [3, 21]: 1.38 ± 0.61; promoter activity interaction Z-score [3, 22]: 0.0824 ± 1.4; promoter activity interaction Z-score [4, 7]: 0.0506 ± 0.23; promoter activity interaction Z-score [4, 8]: -0.0397 ± 0.005; promoter activity interaction Z-score [4, 9]: 0.283 ± 0.84; promoter activity interaction Z-score [4, 10]: -0.0239 ± 0.021; promoter activity interaction Z-score [4, 11]: 0.564 ± 0.3; promoter activity interaction Z-score [4, 12]: 0.263 ± 0.19; promoter activity interaction Z-score [4, 13]: 0.443 ± 0.078; promoter activity interaction Z-score [4, 14]: 0.154 ± 0.23; promoter activity interaction Z-score [4, 15]: 0.0585 ± 0.068; promoter activity interaction Z-score [4, 16]: 0.404 ± 0.017; promoter activity interaction Z-score [4, 17]: 0.606 ± 0.011; promoter activity interaction Z-score [4, 18]: 0.00285 ± 0.0042; promoter activity interaction Z-score [4, 19]: 0.179 ± 0.51; promoter activity interaction Z-score [4, 20]: 0.636 ± 0.1; promoter activity interaction Z-score [4, 21]: 0.356 ± 0.1; promoter activity interaction Z-score [4, 22]: -0.904 ± 1.2; promoter activity interaction Z-score [5, 7]: -0.0446 ± 0.039; promoter activity interaction Z-score [5, 8]: -0.141 ± 0.061; promoter activity interaction Z-score [5, 9]: 0.0401 ± 0.031; promoter activity interaction Z-score [5, 10]: -0.0874 ± 0.14; promoter activity interaction Z-score [5, 11]: 0.017 ± 0.053; promoter activity interaction Z-score [5, 12]: -0.00164 ± 0.038; promoter activity interaction Z-score [5, 13]: 0.126 ± 0.088; promoter activity interaction Z-score [5, 14]: 0.0907 ± 0.13; promoter activity interaction Z-score [5, 15]: -0.0137 ± 0.014; promoter activity interaction Z-score [5, 16]: -0.056 ± 0.022; promoter activity interaction Z-score [5, 17]: -0.105 ± 0.013; promoter activity interaction Z-score [5, 18]: -0.0509 ± 0.17; promoter activity interaction Z-score [5, 19]: -0.122 ± 0.084; promoter activity interaction Z-score [5, 20]: -0.184 ± 0.011; promoter activity interaction Z-score [5, 21]: -0.0489 ± 0.12; promoter activity interaction Z-score [5, 22]: -0.233 ± 0.7; promoter activity interaction Z-score [6, 7]: 0.0285 ± 0.87; promoter activity interaction Z-score [6, 8]: -0.171 ± 0.024; promoter activity interaction Z-score [6, 9]: -0.382 ± 0.53; promoter activity interaction Z-score [6, 10]: 0.0095 ± 1.5; promoter activity interaction Z-score [6, 11]: 0.334 ± 0.13; promoter activity interaction Z-score [6, 12]: 0.917 ± 0.67; promoter activity interaction Z-score [6, 13]: 0.279 ± 0.2; promoter activity interaction Z-score [6, 14]: -0.332 ± 0.83; promoter activity interaction Z-score [6, 15]: -0.441 ± 0.82; promoter activity interaction Z-score [6, 16]: -0.635 ± 0.38; promoter activity interaction Z-score [6, 17]: 0.0967 ± 0.77; promoter activity interaction Z-score [6, 18]: -0.574 ± 0.84; promoter activity interaction Z-score [6, 19]: -0.552 ± 0.3; promoter activity interaction Z-score [6, 20]: 0.498 ± 0.032; promoter activity interaction Z-score [6, 21]: 0.489 ± 0.43; promoter activity interaction Z-score [6, 22]: -0.895 ± 0.62
